Data from the supplement of paper PMC10338343.
± gives the standard deviation. The full ranking holds about 8,200 sequences; the median of “pre-steady-state target cleavage rate” is about 0.024, and the highest 2% start at about 1.3. Shown is part of a subset that was picked to be rich in the highest values.

System: MIWI (PIWIL1) piRISC loaded with L1MC piRNA (30 nt)
Test: pre-steady-state target cleavage rate (min^-1); MIWI and MILI are mouse PIWI proteins and EfPiwi is from a freshwater sponge; tags in brackets are library labels; higher = faster piRNA-guided slicing of the target
Settings: guide: L1MC piRNA 5'p-UAACUAAAUACUAUGCAAGCUGUAGGUCCU
Method: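 Cleave-'n-Seq: a library of target RNAs (target site embedded in constant flanks, ACAGCATTCCGCGTTAGTGATATCCG... 5' flank; DNA-blocked outside the site) at 0.1 nM was incubated with 1 nM active mouse MILI or MIWI piRISC (synthetic 5'-monophosphorylated piRNA guide) with or without 500 nM mouse GTSF1 at 33 °C for 1 min to 16 h. Uncleaved targets were sequenced and normalised to non-target controls, and the pooled three trials were fitted to a burst-and-steady-state model to give the pre-steady-state cleavage rate (min^-1; k3 is constrained to at most 1e-4). Sequence is the target site only; target names encode pairing extent (gX:gY) and contiguous / 1-mismatch / 2-mismatch / bulge geometry. Fits with R² ≤ 0 are excluded.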

[1] = auxiliary factor: 500 nM mouse GTSF1
[2] = auxiliary factor: none (no GTSF1)

Row | Sequence | pre-steady-state target cleavage rate [1] | pre-steady-state target cleavage rate [2]
1 | UCCUGCUUCAGCUUGCAUAGUAUUUAGUUA | 1.19 ± 0.051 | 0.0684 ± 0.012
2 | UCCACCUACAGCUUGCAUAGUAAAUACAAA | 0.155 ± 0.037 | 
3 | UCCCCCUACAGCUUGCAUAGUAUUUAGUUA | 1.28 ± 0.039 | 0.0819 ± 0.014
4 | ACCACCUACAGCUUGCAUAGUAUUUAGUUA | 1.16 ± 0.056 | 0.0927 ± 0.017
5 | UGGACCUACAGCUUGCAUAGUAUAUAGUUA | 0.892 ± 0.062 | 0.0341 ± 0.0087
6 | UCCUGGAUGUGCAUGCAUAGUAUUUAGUUA | 0.13 ± 0.014 | 0.00793 ± 0.0025
7 | UCGACCUAGAGCUUGCUUAGUAUUUAGUUA | 1.34 ± 0.048 | 0.0282 ± 0.0063
8 | UCCUGCUACAGCUUGGUAAGUAUUUAGUUA | 0.0624 ± 0.011 | 
9 | UGGACCUAUAGCUUGCAUAGUAUUUAGUUA | 1.23 ± 0.054 | 0.0564 ± 0.011
10 | UCCUCCUACACCUAGCAUAGUAUUUAGUUA | 0.657 ± 0.057 | 0.0111 ± 0.0022
11 | UGGUCCUACAGCUUGGAUAGUAUUUAGUUA | 1.22 ± 0.038 | 0.0568 ± 0.0069
12 | UCCUGCUACAGCUUGCAUAGUAUUUAGUUA [g2:g25:cont:t1A] | 0.864 ± 0.042 | 0.0585 ± 0.01
13 | UCCACCUACAGCUUGCAUACUAUAUAGUUA | 0.178 ± 0.022 | 0.0112 ± 0.003
14 | UCCUGGAUGUGCUUUGCAUAGUAUUUAGUUA | 0.251 ± 0.022 | 0.0142 ± 0.0043
15 | UCGAGGAACAGCUUGCAUAGUAUUUAGUUA | 1.02 ± 0.076 | 0.057 ± 0.011
16 | AGGAGCAACAGCUUGCAUAGUAUUUAGUUA | 1.67 ± 0.069 | 0.0907 ± 0.016
17 | UCCACCUUCAGGUUGCAUAGUAUUUAGUUA | 0.817 ± 0.1 | 0.0279 ± 0.0047
18 | UGGACCUAACAGCUUGCAUAGUAUUUAGUUA | 1.33 ± 0.061 | 0.0609 ± 0.01
19 | UCCUGGUUACAGCUUGCAUAGUAUUUAGUUA | 1.01 ± 0.048 | 0.0561 ± 0.011
20 | UGGACCUACAGCUUGCAUAGUAUUAAGUAA | 0.335 ± 0.037 | 0.0164 ± 0.0052
21 | UGGUCCAACAGCUUGCAUAGUAUUUAGUUA | 0.852 ± 0.034 | 0.0715 ± 0.01

Row | Sequence | pre-steady-state target cleavage rate [1] | pre-steady-state target cleavage rate [2]
22 | UCCUGGAUCAGCUUGGAUAGUAUUUAGUUA | 0.775 ± 0.064 | 0.0476 ± 0.0092
23 | UCCUCCUACAGCUUGCAUAGUAUUUAGUUU [g2:g26:cont:t1U] | 1.29 ± 0.04 | 0.0826 ± 0.02
24 | ACCUCCUACAGCUUGCAUAGUAUUUAGUAA | 0.85 ± 0.046 | 0.0351 ± 0.0072
25 | UCGACCCUACAGCUUGCAUAGUAUUUAGUUA | 1.33 ± 0.061 | 0.0734 ± 0.012
26 | UCCUCCUACAGGAUGCAUAGUAUUUACAAA | 0.253 ± 0.041 | 
27 | AGCUCCUACAGCUUGCAUAGUAUUUAGUUA | 1.37 ± 0.053 | 0.0847 ± 0.013
28 | UCCUCCUAUCAGCUUGCAUAGUAUUUAGUUA | 1.49 ± 0.072 | 0.0492 ± 0.011
29 | UGGACCUACAGCUUGCUAUAGUAUUUAGUUA | 0.0205 ± 0.0066 | 
30 | UCCUGGAUCAGCAUGCAUAGUAUUUUGUUA | 0.517 ± 0.03 | 0.00866 ± 0.003
31 | UCCUCCAUACAGCUUGCAUAGUAUUUAGUUA | 0.364 ± 0.019 | 0.0335 ± 0.0051
32 | UGGUACCUACAGCUUGCAUAGUAUUUAGUUA | 0.945 ± 0.17 | 0.117 ± 0.034
33 | UCCUCCUACACCUUGCAAAGUAUUUAGUUA | 0.831 ± 0.043 | 0.0328 ± 0.0065
34 | AGGUCCUACAGCUUGCAUAGUAUUUAGAAA | 0.285 ± 0.045 | 0.0132 ± 0.0048
35 | UCCUCGAUCAGCUUGCAUAGUAUUUAGUAA | 1.06 ± 0.048 | 0.04 ± 0.0086
36 | UGCACCUACAGCUUGGAUAGUAUUUAGUUA | 1.18 ± 0.065 | 0.05 ± 0.008
37 | UCGACCUACGGCUUGCAUAGUAUUUAGUUA | 1.35 ± 0.053 | 0.069 ± 0.011
38 | UCCACCUUCAGCUUGCAAAGUAUUUAGUUA | 1.17 ± 0.038 | 0.0305 ± 0.0063
39 | UGGACCUACCGCUUGCAUAGUAUUUAGUUA | 1.57 ± 0.11 | 0.0558 ± 0.0098
40 | UCCUGGAACAGCUUGCGUAGUAUUUAGUUA | 1.43 ± 0.087 | 0.0397 ± 0.0099
41 | UCGACCAACAGCUUCCAUAGUAUUUAGUUA | 0.0723 ± 0.016 | 0.0035 ± 0.0011
42 | UCGACUACAGCUUGCAUAGUAUUUAGUUA | 1.3 ± 0.049 | 0.0713 ± 0.012

Row | Sequence | pre-steady-state target cleavage rate [1] | pre-steady-state target cleavage rate [2]
43 | UCGACGCUACAGCUUGCAUAGUAUUUAGUUA | 1.27 ± 0.063 | 0.094 ± 0.022
44 | UCCUCCUUCAGCUUGGAUAGUAUUUAGUUA | 1.19 ± 0.041 | 0.0358 ± 0.0057
45 | UCCUGCUACUGCUUGGAUAGUAUUUAGUUA | 0.969 ± 0.077 | 0.0353 ± 0.0055
46 | UGGAGCUACAGCUUGCAUAGUAUUUAGUUA | 1.25 ± 0.045 | 0.0783 ± 0.012
47 | UCCUGGAUGUGCAUGCAUUGUAUUUAGUUA | 0.00495 ± 0.0033 | 
48 | UCGACCUACAGCUUGGAUAGUAUUUAGUUA | 1.72 ± 0.055 | 0.0599 ± 0.01
49 | UCCUGGAUCAGCUUGCAUACUAUUAAGUUA | 0.101 ± 0.015 | 0.00664 ± 0.0024
50 | UCCUGCAUACAGCUUGCAUAGUAUUUAGUUA | 1.63 ± 0.12 | 0.0686 ± 0.013
51 | UCCACGUACAGCUUGCAUAGAAUUUAGUUA | 0.412 ± 0.022 | 0.0297 ± 0.0084
52 | AGGACCUACUGCUUGCUUAGUAUUUAGUUA | 1.39 ± 0.087 | 0.05 ± 0.01
53 | UGGACCUACAGCUUCGAUAGUAUUUAGUAA | 0.307 ± 0.04 | 
54 | UGGACCUAGUGCUUGCAUAGUAUUUAGUUA | 0.979 ± 0.061 | 0.0419 ± 0.0095
55 | UCGAGGUACAGCUUGCAUAGUAUUUAGUUA | 1.04 ± 0.066 | 0.0604 ± 0.0095
56 | UCCUGCUUACAGCUUGCAUAGUAUUUAGUUA | 1.48 ± 0.13 | 0.0826 ± 0.02
57 | UCGACCUACAGCUUGGUUAGUAUUUAGUAA | 0.72 ± 0.061 | 0.00525 ± 0.002
58 | UGGACCUACUGCUUGCAAAGUAUUUAGUUA | 1.23 ± 0.059 | 0.0383 ± 0.0078
59 | UCCACCAAGAGCUUGCAUAGUAUUUAGUUA | 0.884 ± 0.095 | 0.0363 ± 0.0078
60 | UCCUGGUACAGCUUGGUUAGUAUUUAGUAA | 0.412 ± 0.079 | 0.0101 ± 0.0031
61 | UCCUGCUUCAGCAUGCAUAGUAUUUAGUUA | 1.32 ± 0.078 | 0.0171 ± 0.0036
62 | UCGACCUUCAGCUUGCAUAGUAUUUAGUUA | 1.51 ± 0.047 | 0.0696 ± 0.012
